Records with an inconclusive call do not appear. Calls of active or inactive are those of the source. How the source made its calls: active means hit-call score of the fitted dose curve at least 0.9, where 1 is the maximum; inconclusive means response in the unintended direction; inactive means score below 0.9.
Assay: CCTE_Mundy_HCI_iCellGluta_NOG_NeuriteLength: CCTE's Neurite Outgrowth Assay in iCellGluta cells for Neurite Length, Mundy Lab (AID 2284318)
Method: CCTE_Mundy_HCI_iCellGluta_NOG is a multiplexed, cell-based-readout assay that uses iCell GlutaNeurons from FUJIFILM Cellular Dynamics, Inc. (FCDI), human glutamatergic enriched neurons derived from induced pluripotent stem (iPS) cells, with measurements taken at 50.33 hours after chemical dosing in a microplate: 96-well plate.CCTE_Mundy_HCI_iCellGluta_NOG_NeuriteLength is one of four components of the CCTE_Mundy_HCI_iCellGluta_NOG assay. It measures neurite outgrowth related to neurite length using High Content Imaging of fluorescently labelled markers.Data from the assay component CCTE_Mundy_HCI_iCellGluta_NOG_NeuriteLength was analyzed at the endpoint CCTE_Mundy_HCI_iCellGluta_NOG_NeuriteLength in the positive analysis fitting direction relative to DMSO as the negative control and baseline of activity. Using a type of morphology reporter, loss-of-signal activity can be used to understand developmental effects.
Exposure starts 2 hours post-plating by adding 10 ul of the working solution to 90 ul of media in the wells for a 1/10 dilution. Forty-eight hours after chemical treatment cells are fixed by direct addition of 100 ul of warm (37C) Dulbecco's phosphate buffered saline (DPBS) fixative solution containing 8% paraformaldehyde, 8% sucrose, and 0.1% of 3 mg/ml Hoechst 33342 into each well. Primary antibodies are prepared by dilution in Immunocytochemical Staining Buffer (ISB), 10X Dulbecco's PBS, 0.1% Saponin, 5% Bovine Serum Albumin, 0.5% NaN3 (Sodium Azide) and betaIII-tubulin (rabbit anti-betaIII-tubulin, 1:800) followed by Alexa Fluor-488 secondary (1:500) to label neuronal cell bodies and neurites. A Cellomics ArrayScan VTi HCS Reader is used for automated image acquisition and analysis of neurite outgrowth.

outcome, inactive:
C[C@@H]1CCO[C@H]2Cn3cc(C(=O)NCc4ccc(F)cc4F)c(=O)c(O)c3C(=O)N12, CC(C)O, CC(=O)N[C@@H](CC(=O)O)C(=O)O, CCCCCC(C)(CC)C(=O)NC (stereo unspecified), Cc1[nH]n(C)c(=O)c1C(=O)c1ccc(C(F)(F)F)cc1S(C)(=O)=O, CCCCCC=C(C)C(CC)CCO (stereo unspecified), O=C1CC2(CCCC2)CC(=O)N1CCCCN1CCN(c2ncccn2)CC1, C[C@@H]1CC[C@@H](C(C)(C)O)[C@H](O)C1, CC(C)c1nn(C(=O)NC(C)(C)C)c(=O)n1N

AC50, active:
CC(CNC(=S)[S-])NC(=S)[S-].[Zn+2] (stereo unspecified) 13 µM, BrC1CC(Br)CC(Br)CC(Br)CC(Br)CC(Br)C1 (stereo unspecified) 3.77 µM
